Assay outcomes (PubChem BioAssay)
The list is not random: actives were taken first. Their share in the collection is about 0.9%.
Tat export inh: E. coli Tat transport inhibition | inhibition, % at 10 µM | E. coli MC4100 TorA-mCherry Tat export, fluorescence | hit rate 0.036% among 340,000 | AID 488895;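 active means mean replicate inhibition at least 50% and at least half of replicates individually reaching 50%; inconclusive means only one of the two criteria met; inactive means neither criterion met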;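 further: exported cargo escapes ClpAP degradation while cytoplasmic cargo is degraded and loses fluorescence; 0% = median of neutral control wells and 100% = median of NaSCN control wells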
E coli growth-1: blocks Escherichia coli growth; AID 1053175; OD600, 23 h; active compounds read low; OD600 absorbance (concentration not given with the values); hit rate 0.21% among 330,000;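 active means OD600 absorbance below the run mean of sample wells minus 3.6 SD, in any replicate, cut at about 0.56 in these data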
Calb FLC: C. albicans growth modulation with fluconazole. C. albicans CaCi-2 (fluconazole-resistant clinical isolate) + fluconazole, Alamar Blue growth, 48 h. growth inhibition, % (no concentration beside the values). hit rate 0.57% among 300,000. AID 1979;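 active means growth inhibition above about 58% in most replicates, limit read from the data, passing the limit was not always enough; inconclusive means exactly half the replicates above a set limit; inactive means most replicates below a set limit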;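 further: all wells also contain fluconazole at 8 µg/ml as a sub-toxic cotreatment; 0% = median of DMSO wells and 100% = median of geldanamycin control wells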
E coli growth-2: bacterial growth inhibition, counter-screen for AddAB inhibitors; hit rate 0.27% among 330,000; E. coli V3065 growth, OD600 absorbance, 18 h; inhibition, % at 11.9 µM;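 active means inhibition above the campaign's mean inhibition across all tested compounds plus 3 SD, cut at about 9.9% in these data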;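 further: uninfected addAB+ strain grown without phage in ampicillin broth; 0% = DMSO wells and 100% = ciprofloxacin 0.95 µg/ml wells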
AddAB inh: less growth of phage-infected E. coli with AddAB; inhibition, % at 11.9 µM; hit rate 0.29% among 330,000; E. coli expressing H. pylori AddAB, absorbance growth; in the data active means inhibition above about 12%;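 further: 0% = vehicle wells of infected cells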
phage Ecoli inh: E. coli growth loss with phage present | growth absorbance | inhibition, % at 11.9 µM | AID 651602 | hit rate 0.26% among 360,000; in the data active means inhibition above about 11%
The depositor's hits bear a star.

`Cc1ccc(C)c(-c2nnc(NC(=O)c3ccco3)o2)c1` gave Tat export inh -6.1, E coli growth-1 0.659, Calb FLC 83.0*, E coli growth-2 -4.7, AddAB inh -2.5 and phage Ecoli inh -1.9.
For C(=NN1CCN(c2ccccn2)CC1)c1cccc2ccccc12 the results were E coli growth-1 0.65.
For O=C(Oc1c(CN2CCOCC2)cc(Cl)c2cccnc12)c1cccs1 the results were Tat export inh 3.4, E coli growth-1 0.674, Calb FLC 101.3*, E coli growth-2 -8.3, AddAB inh -1.9 and phage Ecoli inh -3.4.
O=C(O)c1ccnc(Cl)c1 was read as Tat export inh -7.3, E coli growth-1 0.65, Calb FLC 17.0, E coli growth-2 -1.0, AddAB inh 0.8 and phage Ecoli inh 1.0.
For Oc1ccccc1/C=N/Nc1nccnc1Cl the results were Tat export inh 11.6, Calb FLC 97.5*, E coli growth-2 -1.4, AddAB inh -6.4 and phage Ecoli inh -1.2.
CN(C)c1ccc(/C=C/c2ccc3ccccc3[n+]2C)cc1 was read as Tat export inh inactive, E coli growth-1 0.294*, Calb FLC 103.5*, E coli growth-2 18.1*, AddAB inh 27.9* and phage Ecoli inh 7.5.
Screening Cc1ccccc1C(=O)NNC(=S)NC(=O)c1ccc(Cl)cc1Cl returned Tat export inh -7.9, E coli growth-1 0.63, Calb FLC 91.4*, E coli growth-2 2.7, AddAB inh -0.3 and phage Ecoli inh 1.4.
Screening Cc1nc2c(Br)cc(Br)cc2cc1O returned Tat export inh 2.7, E coli growth-1 0.559*, Calb FLC 0.2, E coli growth-2 7.4, AddAB inh 4.3 and phage Ecoli inh 8.4.
`Cc1ccc(SCCC(=O)N/N=C/c2ccccc2O)cc1` gave Tat export inh -1.7, Calb FLC 92.2*, E coli growth-2 -3.5, AddAB inh 0.5 and phage Ecoli inh 3.2.
For Oc1cccc(C=NNc2nn3cnnc3c3ccccc23)c1 the results were E coli growth-1 0.706.
For O=C(CSc1ccc2nnc(-c3ccccn3)n2n1)Nc1ccc2c(c1)OCO2 the results were Tat export inh -8.5, E coli growth-1 0.714, Calb FLC -1.8, E coli growth-2 77.9*, AddAB inh 96.7* and phage Ecoli inh 1.1.
Screening C(=NNc1nncc2ccccc12)c1ccccc1 returned E coli growth-1 0.685.
For CCOC(=O)C1CCN(CCC(=O)Nc2ccc(F)cc2)CC1 the results were Tat export inh 0.0, E coli growth-1 0.675, Calb FLC 106.9*, E coli growth-2 -3.9, AddAB inh 0.0 and phage Ecoli inh 4.2.
COc1ccc(-c2nn(-c3ccccc3)cc2C=CC(=O)N2CCOCC2)cc1[N+](=O)[O-] was read as E coli growth-1 0.721.
Screening O=C(CNc1cccc2ccccc12)NN=Cc1ccc([N+](=O)[O-])o1 returned E coli growth-1 0.579.
For S=C(NN=C1C2CN3CCN(C2)CC1(c1ccccc1)C3)Nc1ccccc1 the results were E coli growth-1 0.714.
`CCn1ccc(C(=O)NC2C(=O)N3C(C(=O)O)=C(C)CSC23)n1` (stereo not drawn) gave Tat export inh -4.8, E coli growth-1 0.718, Calb FLC -0.7, E coli growth-2 1.1, AddAB inh 1.4 and phage Ecoli inh 1.4.
`CN(C)C(=O)c1cc(Cl)ccc1Sc1cc(Cl)ccc1Cl` gave Tat export inh -2.4, E coli growth-1 0.672, Calb FLC 1.6, E coli growth-2 2.6, AddAB inh 3.6 and phage Ecoli inh 0.7.
